From PubChem BioAssay AID793 (The Scripps Research Institute Molecular Screening Center, 2007) come the findings set out here.

In all, about 140,000 compounds went through this assay and about 1,400 (1%) were called active. The sample holds actives, similar compounds and a random draw of the others, so the mix is not that of the screen. Unmarked numbers belong to inactive results. Cut-off read from the data, not from the text of the source: active = inhibition above about 17%; inactive = the rest.

The target in the experiment is Neuropeptide Y receptor type 2 (Homo sapiens) (UniProt P49146). As to the kind of experiment: NPY-Y2 receptor antagonists, primary screen, cell-based (AID 793).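 Note: 0% = vehicle with agonist challenge and 100% = reference antagonist with challenge.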 Conditions: NPY-Y2 expressing cells, antagonist mode; at 2.7 µM; active compounds read high.
Chain of Neuropeptide Y receptor type 2 (Homo sapiens) (P49146 whole entry, looked up): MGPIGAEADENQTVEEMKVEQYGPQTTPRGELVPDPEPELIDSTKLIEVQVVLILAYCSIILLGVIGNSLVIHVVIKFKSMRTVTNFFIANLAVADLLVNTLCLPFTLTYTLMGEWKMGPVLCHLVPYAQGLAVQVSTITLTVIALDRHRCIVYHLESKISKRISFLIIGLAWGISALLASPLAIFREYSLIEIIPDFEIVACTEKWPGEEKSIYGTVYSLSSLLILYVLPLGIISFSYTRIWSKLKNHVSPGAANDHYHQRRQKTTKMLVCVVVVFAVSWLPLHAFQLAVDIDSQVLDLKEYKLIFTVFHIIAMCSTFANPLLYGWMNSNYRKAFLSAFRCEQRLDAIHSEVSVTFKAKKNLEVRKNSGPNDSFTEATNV
For `Cc1cc(C)n(CC(O)CN(c2ccccc2)S(=O)(=O)c2ccc3ccccc3c2)n1` (stereo unspecified), the inhibition was -0.03%.
Turning to `COc1ccc(-c2noc(COc3ccc(Cl)c(C)c3)n2)cc1`, the inhibition is 18.2% (active).
With `O=C(NCc1cccnc1)c1ccc(CS(=O)(=O)c2ccc(Br)cc2)o1`, the inhibition was -0.12%.
For the molecule `CN(C)CCNC(CC(=O)Nc1ccc(Cl)c(Cl)c1)C(=O)O` (stereo unspecified), the inhibition was 0.54%.
The value for `O=C(N/N=C/c1ccc(Br)o1)c1cncc(Br)c1` was 0.35%; that for `Cc1ccc(C(=O)CS(C)(=O)=O)cc1` was 4.03%; that for `CCCCOc1ccc(C(=O)NCc2ccncc2)cc1` was -1.04%.
Take `COc1ccc(-c2noc(CSc3ccc(C)cc3)n2)cc1`: the inhibition was 16.5%.
Turning to `CCOC(=O)c1ccc(N/C(=N/S(=O)(=O)c2ccccc2)c2ccccc2)cc1`, the inhibition is 0.02%.
Next, `CCOc1cccc(SCc2noc(C(=O)NC(C)C)c2C(=O)O)c1`: 6.09%; `C/C(=C/C(=O)N1CCN(C)CC1)C(=O)O`: 1.55%; `COc1ccc(OCCCC(=O)NCCc2ccccc2)cc1`: 4.05%.
As for `CCCCOC(=O)Nc1sc2nc(C)cc(C)c2c1-n1cccc1`, the inhibition is 4.45%.
Regarding `C=CCNCCCCOc1ccccc1`, the inhibition is 28.3% (active).
The value for `Cc1ccc(NC(=O)CCOc2ccccc2)cc1S(=O)(=O)Nc1ccccc1Cl` was 0.14%; that for `O=C(Nc1nnc(SCc2c(Cl)cccc2Cl)s1)C1CCCO1` (stereo unspecified) was 22.4% (active); that for `C=CCNC(=O)CCCOc1cccc(C)c1` was 1.38%.
The value for `O=C(Nc1ccccc1)OCc1cn(-c2ccc(Cl)cc2)nn1` was 12%; that for `Cc1cc(Oc2ccc(Cl)cc2)nc(SCC(=O)c2ccccc2)n1` was 48.6% (active); that for `CCN(c1ccc(NC(=O)COC(=O)CCc2nc3ccccc3n2-c2ccccc2)cc1)C(C)C` was -0.2%.
Regarding `Cc1ccc(CN2CCN(/N=C/c3cccnc3)CC2)c(C)c1`, the inhibition was 2.92%.
Take `COc1ccc(NC(C(=O)Nc2cccc(C(C)=O)c2)c2ccccc2)cc1` (stereo unspecified): the inhibition is -1.54%.
The value for `Cc1cc(=O)oc2cc(OCC3CC(c4ccccc4Cl)=NO3)ccc12` (stereo unspecified) was 10.7%; that for `CCN1CCN(c2ccc([N+](=O)[O-])cc2C(=O)c2ccc(Cl)cc2)CC1` was 22.2% (active).
Consider `CN(C)c1ccc(/C=N/NC(=O)c2ccc(Cn3cc(Br)cn3)o2)cc1`, for which the inhibition is -0.65%.
The value for `COc1ccc(-c2oc3ncn(Cc4ccco4)c(=N)c3c2-c2ccc(OC)cc2)cc1` was 18.1% (active); that for `COc1ccc(CCn2nnnc2C(c2ccccc2)N2CCN(C)CC2)cc1OC` (stereo unspecified) was 5.97%.
Regarding `COc1cc(OC)c(NC(=O)c2ccc(Br)o2)cc1Cl`, the inhibition is -1.32%.
Next, `CCN1CCC2(CC1)N=C(c1ccc(F)cc1)C(=S)N2C(=O)c1ccc(C)cc1`: 1.56%.
Next, `CCC(c1nnnn1C1CCCC1)N(Cc1cccs1)Cc1cc2cccc(C)c2[nH]c1=O` (stereo unspecified): 18% (active); `O=C(Nc1ccccc1)N1CCN(Cc2ccccc2)CC1`: 0.29%; `O=C(CC(=O)N/N=C\c1cccc(Cl)c1Cl)NCc1ccccc1`: 13.3%.
Next, `O=C(Nc1ccccc1N1CCN(c2ccccc2)CC1)c1cccc(F)c1`: 19.2% (active); `NC(=O)COc1ccc2c3c(c(=O)oc2c1)CCCCC3`: 0.83%.
For `O=C(CC(O)(C(F)(F)F)C(F)(F)F)Nc1ccc(Cl)c(Cl)c1`, the inhibition was 24.4% (active).
Next, `Nc1nnc(SCC(=O)Nc2ccc3nc(SCC(=O)Nc4ccccc4)sc3c2)s1`: 4.56%; `CCN(CC)c1ccc(C2C3CCCCC3(O)CCN2CC(=O)Nc2ccccc2)cc1` (stereo unspecified): 5.72%; `CCOc1cc(CNCc2ccccn2)ccc1OCC(=O)NC(C)(C)C`: 2.66%.
The value for `O=C(NCCCO)/C(=C\C=C\c1ccccc1)NC(=O)c1ccccc1Cl` was 1.12%; that for `O=C(CNC(=O)C(c1ccccc1)c1ccccc1)N/N=C\c1ccc2c(c1)OCO2` was 9.72%.
For `COc1ccc(Cl)cc1NC(=O)COC(=O)C(CC(C)C)N1C(=O)C2CC=CCC2C1=O` (stereo unspecified), the inhibition was 3.69%.
Take `N#Cc1c(NC(=O)CCCN2C(=O)c3ccccc3C2=O)oc(-c2ccccc2)c1-c1ccccc1`: the inhibition is 20.4% (active).
For `CCCC(=O)Nc1cccc(NC(=S)NC(=O)C(C)Oc2ccc(Cl)cc2Cl)c1` (stereo unspecified), the inhibition was 0.34%.
The value for `C=CCSc1nc2c(c(=O)[nH]1)C(C(C)C)C(C#N)=C(N)O2` (stereo unspecified) was 121% (active); that for `COc1ccc(-c2nn(-c3ccccc3)cc2/C=N/Nc2ccccn2)cc1OC` was 9.59%; that for `C/C(=N\NS(=O)(=O)c1ccc(Br)cc1)c1cccs1` was 3.39%.
The value for `N=c1c2c(-c3ccccc3)c(-c3ccccc3)n(Cc3ccccc3)c2ncn1CCCO` was 72.4% (active); that for `Cc1ccc(NC(=O)NC(=O)CSc2nnc(-c3ccc(OC(F)F)cc3)n2N)c(C)c1` was 0.74%.
Take `Cc1ccc(N/N=C2\COC(C)(C)CC2=O)cc1`: the inhibition was 1.13%.
Next, `CC1CCN(C(=O)c2ccc(S(=O)(=O)Cc3cc(F)ccc3F)c([N+](=O)[O-])c2)CC1`: -1.09%; `Cc1cccc(C(=O)Nc2ccccc2N2CCN(c3ccc(F)cc3)CC2)c1`: 8.99%.

By inhibition is commonly meant the relative decrease from the control value, in per cent.
